# Source: PubChem BioAssay
# The source made the active and inactive calls.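 The calls were made as follows, unless noted: active = inhibition above 20% together with a positive visual image hit; inconclusive = visual image hit but inhibition not above 20%; inactive = no visual image hit.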
# Experiments:
# [1] = inhibitors of TNFa-induced NFkB p65 translocation, primary screen, imaging, HUVEC, MLSMR starter and 10KST1 sets (AID 438); conditions: HUVEC TNFa-induced p65 nuclear translocation; cell count: measured here: nuclei count (cytotoxicity indicator), at 2.08 µM; inhibition: at 2 µM, stronger effect = higher value, 0% TNFa-plus-vehicle, 100% no-TNFa wells;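 also: compound added about 3h40 before a 20 min TNFalpha stimulation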;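 as to inhibition: signal is the nuclear over cytoplasmic p65 intensity ratio per well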
# [2] = reduction of polyQ htt aggregates in cells – imaging, exon1htt(103Q)mCFP cells, high-content imaging, primary screen (AID 483;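 active = visual image review flags a hit and inhibition of aggregation exceeds 20%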;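 also: compound exposure lasted 3 days before fixation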;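 as to nuclei count: percent of the per-plate median nuclei count of sample wells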); conditions: exon1htt(103Q)mCFP cell line, aggregate imaging, at 2 µM; inhibition of aggregation: stronger effect = higher value; nuclei count: measured here: cell count, toxicity
# [3] = endothelial E-selectin expression blockers – imaging, HUVEC, immunofluorescence, MLSMR starter and 10KST1 sets, primary screen (AID 487;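 active = visually confirmed hit in the image check and inhibition above 20%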;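 as to inhibition: signal is fraction of cell area covered by stained E-selectin grains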;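 as to nuclei count: 100% = median nuclei count of all wells on the same plate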); conditions: HUVEC TNFalpha-induced E-selectin immunofluorescence imaging, at 2 µM; inhibition: stronger effect = higher value; nuclei count: measured here: cell number, toxicity
# [4] = target: Voltage-gated potassium channel subunit beta-2 (Rattus norvegicus) (UniProt P62483); assay: inhibitors of rat Kvbeta2 reductase activity – biochemical, NADPH fluorescence, primary screen (AID 622;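 active = fluorescence slope higher than the sample average by over 3 SD, cut at about -0.22 in these data, passing the limit was not always enough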;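 also: slope of raw intensity against log time taken from 70 to 1610 s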); conditions: recombinant KvBeta, 4-cyanobenzaldehyde reduction, at 10 µM, stronger effect = higher value
# [5] = target: Voltage-gated potassium channel subunit beta-2 (Rattus norvegicus) (UniProt P62483); assay: enhancers of rat Kvbeta2 NADPH turnover – biochemical, NADPH fluorescence, primary screen (AID 623;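 active = NADPH fluorescence slope more negative than the mean of all samples by about 3 SD, 99.7% confidence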;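 also: fluorescence intensity change per second fitted from 20 to 320 s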); conditions: Recombinant KvBeta, NADPH fluorescence decrease slope, 10 min; at 10 µM; stronger effect = lower value
# [6] = target: Alpha-2C adrenergic receptor (Homo sapiens) (UniProt P18825); assay: compounds altering alpha2C-coupled GIRK flux – cell-based, HEK293 alpha2C/GIRK1/2, thallium flux, primary screen (AID 624;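 active = fluorescence slope after compound addition differing from the mean of all screened samples at 99.7% confidence, in either direction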;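 also: slope of fluorescence ratio to pre-addition baseline per second over 15 to 24 s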); conditions: thallium flux BTC fluorescence, at 10 µM, actives lie on both sides
# [7] = blockers of RIG-like receptor reporter activation – cell-based, Sendai virus stimulus, luciferase, 10K MLSCN set, TLR/RLR signaling modifier project, primary screen (AID 602276;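 active = inhibition at or above 50% at 10 µM; inactive = inhibition below 50%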;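 also: firefly luciferase from ISG56 promoter only with Renilla not read in this screen; 0% = Sendai virus plus DMSO and 100% = medium plus DMSO without virus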); conditions: HEK293 RL24 IRF3 luciferase reporter, at 10 µM, stronger effect = higher value
# [8] = TLR3 IRF3 reporter activation blockers – cell-based, poly I:C stimulus, luciferase, 10K MLSCN set, primary screen (AID 602277;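 active = inhibition of the reporter signal at or above 50%; inactive = inhibition below 50%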); conditions: HEK293-TLR3 RL24 IRF3 luciferase reporter, at 10 µM, stronger effect = higher value
# Chain of Alpha-2C adrenergic receptor (Homo sapiens) (P18825 whole entry, looked up): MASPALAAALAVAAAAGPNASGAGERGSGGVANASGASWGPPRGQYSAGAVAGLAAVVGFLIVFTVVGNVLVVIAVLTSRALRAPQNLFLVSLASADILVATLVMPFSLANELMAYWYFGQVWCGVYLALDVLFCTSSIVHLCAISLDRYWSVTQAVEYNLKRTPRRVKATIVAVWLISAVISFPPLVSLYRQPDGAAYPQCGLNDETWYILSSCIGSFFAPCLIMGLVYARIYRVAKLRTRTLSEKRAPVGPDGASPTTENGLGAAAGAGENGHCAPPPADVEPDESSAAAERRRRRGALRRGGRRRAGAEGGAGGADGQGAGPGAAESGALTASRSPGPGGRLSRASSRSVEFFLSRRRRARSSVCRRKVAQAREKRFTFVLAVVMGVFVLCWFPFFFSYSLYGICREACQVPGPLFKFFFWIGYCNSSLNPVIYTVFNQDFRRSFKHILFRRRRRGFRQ
# Chain of Voltage-gated potassium channel subunit beta-2 (Rattus norvegicus) (P62483 whole entry, looked up): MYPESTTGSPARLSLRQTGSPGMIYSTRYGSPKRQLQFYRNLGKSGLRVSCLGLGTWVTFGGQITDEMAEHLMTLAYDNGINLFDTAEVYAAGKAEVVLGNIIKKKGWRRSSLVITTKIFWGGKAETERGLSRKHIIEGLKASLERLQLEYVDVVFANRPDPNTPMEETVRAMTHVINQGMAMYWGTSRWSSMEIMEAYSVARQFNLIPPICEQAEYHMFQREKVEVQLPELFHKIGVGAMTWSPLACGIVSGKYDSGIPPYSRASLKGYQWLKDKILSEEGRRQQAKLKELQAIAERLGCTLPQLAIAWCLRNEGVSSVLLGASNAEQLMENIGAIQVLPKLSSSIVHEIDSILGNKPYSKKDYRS
smiles,measurement,setting,value
CSc1cccc(NC(=O)CN(C)S(=O)(=O)c2ccccc2)c1,cell count,[1],407
same,inhibition,[1],4.6% (inactive)
same,inhibition of aggregation,[2],-0.4% (inactive)
same,nuclei count,[2],103%
same,inhibition,[3],-183% (inactive)
same,nuclei count,[3],111%
same,fluorescence slope,[4],-0.406 (inactive)
same,NADPH fluorescence slope,[5],-3.2e-05 (inactive)
same,slope,[6],0.00611 (inactive)
same,inhibition,[7],6.98% (inactive)
same,inhibition,[8],-6.52% (inactive)
CC(=O)N(c1ccc(Br)cc1)C1C=CS(=O)(=O)C1 (stereo not given),cell count,[1],476
same,inhibition,[1],3.9% (inactive)
same,inhibition of aggregation,[2],25.9% (inactive)
same,nuclei count,[2],49.7%
same,inhibition,[3],-13.7% (inactive)
same,nuclei count,[3],102%
same,fluorescence slope,[4],-0.551 (inactive)
same,NADPH fluorescence slope,[5],-4.3e-05 (inactive)
same,slope,[6],0.00701 (inactive)
same,inhibition,[7],13.8% (inactive)
same,inhibition,[8],30% (inactive)
CCCN1C(=O)c2cc(C(=O)O)ccc2C1O (stereo not given),cell count,[1],817
same,inhibition,[1],8.1% (inactive)
same,inhibition of aggregation,[2],21.4% (inactive)
same,nuclei count,[2],103%
same,inhibition,[3],-95.2% (inactive)
same,nuclei count,[3],118%
same,fluorescence slope,[4],-0.514 (inactive)
same,NADPH fluorescence slope,[5],-2.2e-05 (inactive)
same,slope,[6],0.00732 (inactive)
same,inhibition,[7],4.49% (inactive)
same,inhibition,[8],13.6% (inactive)
Cc1ccc(-c2nc3cc(NC(=O)C(C)C)ccc3o2)cc1,cell count,[1],290
same,inhibition,[1],-6.7% (inactive)
same,inhibition of aggregation,[2],14.3% (inactive)
same,nuclei count,[2],98.3%
same,inhibition,[3],29.7% (inactive)
same,nuclei count,[3],87.7%
same,fluorescence slope,[4],-0.319 (inactive)
same,NADPH fluorescence slope,[5],-3e-05 (inactive)
same,slope,[6],0.0055 (inactive)
same,inhibition,[7],-10.9% (inactive)
same,inhibition,[8],-66.2% (inactive)
Cc1cccn2c(=O)c3cc(C(=O)N4CCCc5ccccc54)n(C)c3nc12,cell count,[1],232
same,inhibition,[1],15.9% (inactive)
same,inhibition of aggregation,[2],10.9% (inactive)
same,nuclei count,[2],98.7%
same,inhibition,[3],29.9% (inactive)
same,nuclei count,[3],96%
same,fluorescence slope,[4],-0.556 (inactive)
same,NADPH fluorescence slope,[5],-3.1e-05 (inactive)
same,slope,[6],0.00631 (inactive)
same,inhibition,[7],6.77% (inactive)
same,inhibition,[8],17.7% (inactive)
O=C(Cn1c(C(=O)NCC2CCCO2)cc2sccc21)c1ccccc1 (stereo not given),cell count,[1],280
same,inhibition,[1],-13.4% (inactive)
same,inhibition of aggregation,[2],20.2% (inactive)
same,nuclei count,[2],80%
same,inhibition,[3],-77.7% (inactive)
same,nuclei count,[3],99.3%
same,fluorescence slope,[4],-0.611 (inactive)
same,NADPH fluorescence slope,[5],5.3e-06 (inactive)
same,slope,[6],0.00924 (inactive)
same,inhibition,[7],5.12% (inactive)
same,inhibition,[8],4.66% (inactive)
Cc1c(N=C2SCC(=O)N2c2c(C)n(C)n(-c3ccccc3)c2=O)c(=O)n(-c2ccccc2)n1C,cell count,[1],592
same,inhibition,[1],4.1% (inactive)
same,inhibition of aggregation,[2],-7.8% (inactive)
same,nuclei count,[2],113%
same,inhibition,[3],-66.8% (inactive)
same,nuclei count,[3],116%
same,fluorescence slope,[4],-0.482 (inactive)
same,NADPH fluorescence slope,[5],-3e-05 (inactive)
same,slope,[6],0.00551 (inactive)
same,inhibition,[7],2.44% (inactive)
same,inhibition,[8],13.3% (inactive)
CC(C)(C)n1nnnc1C(c1cccs1)N1CCN(Cc2ccccc2)CC1 (stereo not given),cell count,[1],482
same,inhibition,[1],-5.1% (inactive)
same,inhibition of aggregation,[2],0% (inactive)
same,nuclei count,[2],100%
same,inhibition,[3],-163% (inactive)
same,nuclei count,[3],230%
same,fluorescence slope,[4],-0.606 (inactive)
same,NADPH fluorescence slope,[5],-6.2e-06 (inactive)
same,slope,[6],0.00586 (inactive)
same,inhibition,[7],15.9% (inactive)
same,inhibition,[8],17.6% (inactive)
COc1ccc(C(=O)OCC(=O)NCc2ccco2)cc1OC,cell count,[1],573
same,inhibition,[1],-18.9% (inactive)
same,inhibition of aggregation,[2],-1.1% (inactive)
same,nuclei count,[2],107%
same,inhibition,[3],-12.3% (inactive)
same,nuclei count,[3],121%
same,fluorescence slope,[4],-0.467 (inactive)
same,NADPH fluorescence slope,[5],-7.7e-05 (inactive)
same,slope,[6],0.00497 (inactive)
same,inhibition,[7],17.6% (inactive)
same,inhibition,[8],27.6% (inactive)
Cc1ccc(S(=O)(=O)N2CCN(C(=O)CSC3CCCC3)CC2)c(C)c1,cell count,[1],318
same,inhibition,[1],3.7% (inactive)
same,inhibition of aggregation,[2],-0.7% (inactive)
same,nuclei count,[2],93.6%
same,inhibition,[3],-425% (inactive)
same,nuclei count,[3],110%
same,fluorescence slope,[4],-0.482 (inactive)
same,NADPH fluorescence slope,[5],4.3e-06 (inactive)
same,slope,[6],0.00451 (inactive)
same,inhibition,[7],17.2% (inactive)
same,inhibition,[8],14.9% (inactive)
CN1CC(=O)N(CC(=O)NCCc2ccc(F)cc2)c2ccccc2C1=O,cell count,[1],214
same,inhibition,[1],21% (inactive)
same,inhibition of aggregation,[2],16.8% (inactive)
same,nuclei count,[2],110%
same,inhibition,[3],-1.2% (inactive)
same,nuclei count,[3],90.4%
same,fluorescence slope,[4],-0.602 (inactive)
same,NADPH fluorescence slope,[5],-2.2e-05 (inactive)
same,slope,[6],0.0102 (inactive)
same,inhibition,[7],10.8% (inactive)
same,inhibition,[8],9.93% (inactive)
COC(=O)C1CCN(C(=O)CN2C(=O)NC(CCc3ccccc3)C2=O)CC1 (stereo not given),cell count,[1],552
same,inhibition,[1],-9.6% (inactive)
same,inhibition of aggregation,[2],-7.5% (inactive)
same,nuclei count,[2],95.7%
same,inhibition,[3],-16.4% (inactive)
same,nuclei count,[3],110%
same,fluorescence slope,[4],-0.542 (inactive)
same,NADPH fluorescence slope,[5],-2.6e-05 (inactive)
same,slope,[6],0.00516 (inactive)
same,inhibition,[7],-17.8% (inactive)
same,inhibition,[8],-13.6% (inactive)
CC1=C(C(=O)OC(C)C)C(c2cccc(F)c2)n2ncnc2N1 (stereo not given),cell count,[1],752
same,inhibition,[1],0% (inactive)
same,inhibition of aggregation,[2],19% (inactive)
same,nuclei count,[2],95.5%
same,inhibition,[3],-76.3% (inactive)
same,nuclei count,[3],114%
same,fluorescence slope,[4],-0.6 (inactive)
same,NADPH fluorescence slope,[5],1.6e-05 (inactive)
same,slope,[6],0.00586 (inactive)
same,inhibition,[7],-7.13% (inactive)
same,inhibition,[8],22.1% (inactive)
COc1cc2c(cc1OC)CN(C(=O)CSc1nnc3scc(-c4ccccc4)n13)CC2,cell count,[1],548
same,inhibition,[1],-0.3% (inactive)
same,inhibition of aggregation,[2],12.8% (inactive)
same,nuclei count,[2],98.2%
same,inhibition,[3],-28.8% (inactive)
same,nuclei count,[3],109%
same,fluorescence slope,[4],-0.515 (inactive)
same,NADPH fluorescence slope,[5],-2.7e-05 (inactive)
same,slope,[6],0.00728 (inactive)
same,inhibition,[7],1.32% (inactive)
same,inhibition,[8],16.8% (inactive)
CCN(CC)C(=O)C1CCC(CNS(=O)(=O)c2cccc3cccnc23)CC1 (stereo not given),cell count,[1],787
same,inhibition,[1],4.4% (inactive)
same,inhibition of aggregation,[2],-8.4% (inactive)
same,nuclei count,[2],94.4%
same,inhibition,[3],-26.3% (inactive)
same,nuclei count,[3],114%
same,fluorescence slope,[4],-0.497 (inactive)
same,NADPH fluorescence slope,[5],-2.6e-05 (inactive)
same,slope,[6],0.00724 (inactive)
same,inhibition,[7],11.4% (inactive)
same,inhibition,[8],16.8% (inactive)
Cc1ccc(S(=O)(=O)NCCSc2nnnn2-c2ccc(C(N)=O)cc2)cc1,cell count,[1],650
same,inhibition,[1],-2.6% (inactive)
same,inhibition of aggregation,[2],2.1% (inactive)
same,nuclei count,[2],115%
same,inhibition,[3],-14.3% (inactive)
same,nuclei count,[3],111%
same,fluorescence slope,[4],-0.564 (inactive)
same,NADPH fluorescence slope,[5],4.8e-06 (inactive)
same,slope,[6],0.00721 (inactive)
same,inhibition,[7],-0.501% (inactive)
same,inhibition,[8],12.6% (inactive)
COc1ccc(NS(=O)(=O)c2coc(C(N)=O)c2)cc1Cl,cell count,[1],734
same,inhibition,[1],-6.3% (inactive)
same,inhibition of aggregation,[2],24% (inactive)
same,nuclei count,[2],86.4%
same,inhibition,[3],-27.2% (inactive)
same,nuclei count,[3],116%
same,fluorescence slope,[4],-0.605 (inactive)
same,NADPH fluorescence slope,[5],1.2e-05 (inactive)
same,slope,[6],0.00632 (inactive)
same,inhibition,[7],6.28% (inactive)
same,inhibition,[8],29.4% (inactive)
COc1ccccc1NC(=O)CSc1nnc(-c2ccncc2)o1,cell count,[1],469
same,inhibition,[1],5.3% (inactive)
same,inhibition of aggregation,[2],-7.5% (inactive)
same,nuclei count,[2],110%
same,inhibition,[3],-23.6% (inactive)
same,nuclei count,[3],117%
same,fluorescence slope,[4],-0.506 (inactive)
same,NADPH fluorescence slope,[5],1.9e-05 (inactive)
same,slope,[6],0.00395 (inactive)
same,inhibition,[7],-2.18% (inactive)
same,inhibition,[8],-9.84% (inactive)
COc1cc(OC)c(OC)cc1CN(C)CCc1ccccn1,cell count,[1],756
same,inhibition,[1],-17% (inactive)
same,inhibition of aggregation,[2],-20.8% (inactive)
same,nuclei count,[2],115%
same,inhibition,[3],-114% (inactive)
same,nuclei count,[3],109%
same,fluorescence slope,[4],-0.356 (inactive)
same,NADPH fluorescence slope,[5],-7.4e-05 (inactive)
same,slope,[6],0.00545 (inactive)
same,inhibition,[7],13.6% (inactive)
same,inhibition,[8],37.3% (inactive)
COc1ccc(C)cc1NC(=O)CN1CCN(S(=O)(=O)c2ccc(Cl)cc2)CC1,cell count,[1],409
same,inhibition,[1],-1.5% (inactive)
same,inhibition of aggregation,[2],4.2% (inactive)
same,nuclei count,[2],104%
same,inhibition,[3],-76.7% (inactive)
same,nuclei count,[3],98.9%
same,fluorescence slope,[4],-0.41 (inactive)
same,NADPH fluorescence slope,[5],-3e-05 (inactive)
same,slope,[6],0.0018 (inactive)
same,inhibition,[7],5.97% (inactive)
same,inhibition,[8],15.6% (inactive)
